For 26 molecules, Inhibition results are on record in ChEMBL document CHEMBL1157539, “Thousands of chemical starting points for antimalarial lead identification” (Nature, 2010).

Usually Inhibition stands for the relative decrease from the control value, in per cent. Read a low Inhibition as little suppression.

This experiment concerns Plasmodium falciparum. Put plainly: GSK_TCMDC: Inhibition of Plasmodium falciparum 3D7 in whole red blood cells, using parasite LDH activity as an index of growth. Test compounds present at 2uM. The format is functional.
The molecule `COc1c(C2CCN(CCCCNC(=O)c3ccc(-c4ccc(C(F)(F)F)cc4)c(C(=O)OC(C)C)c3)CC2)ccc2c1CCCC2` showed an Inhibition of 90%.

`Cc1cccc2nc(-c3ccc(-c4ccc(CN5CC(C)OC(C)C5)cc4)cc3)[nH]c12.O=C(O)C(F)(F)F` (stereo unspecified) had an Inhibition of 97%.

With `COc1ccc(CNCC(C)(C)c2nc(-c3ccc(Cl)c(O)c3)c(-c3ccncc3)[nH]2)cc1.Cl`, the Inhibition was 100%.

`Cc1cccc2nc(-c3ccc(-c4cccc(CN5CCCC(N)C5)c4)s3)[nH]c12.O=C(O)C(F)(F)F` (stereo unspecified) yielded an Inhibition of 100%.

Regarding `CCc1nc(N)nc(N)c1-c1ccc(F)c(F)c1`, the Inhibition was 98%.

For the molecule `Cc1ccc(NC(=O)c2ccc(CN3CCCN(Cc4cccc(Cl)c4)CC3)cc2)cc1C.O=C(O)C(F)(F)F`, the Inhibition is 84%.

Molecule `Cc1nc2nc(N)nc(N)c2c(C)c1Cc1ccc(C(F)(F)F)cc1.Cl` came in with an Inhibition of 96%.

As to `Cc1cccc2nc(-c3ccc(-c4ccc(CN5CCC(N)C5)cc4)s3)[nH]c12.O=C(O)C(F)(F)F` (stereo unspecified), the Inhibition stood at 100%.

The molecule `CN(C)Cc1ccc(-c2ccc3c(Nc4ccc(Oc5ccccn5)cc4)ccnc3c2)o1` returned an Inhibition of 100%.

In the case of `Cc1cccc2nc(-c3cccc(-c4ccc(NC(=O)c5ccc(=O)[nH]n5)cc4)c3)[nH]c12`, the Inhibition is reported as 100%.

For `CCCN(c1ccc(C(F)(F)F)cc1[N+](=O)[O-])S(=O)(=O)C(c1ccccc1)c1ccc(C(F)(F)F)cc1[N+](=O)[O-]` (stereo unspecified), the Inhibition amounted to 94%.

Consider `COC(=O)c1sc(-c2ccc(Cl)cc2)cc1N(CCCN1CCC(N2CCCCC2)CC1)S(=O)(=O)c1ccc(C)cc1`, for which the Inhibition turned out to be 100%.

The molecule `O=C(Nc1ccc(Br)cc1)c1cc(Br)ccc1NS(=O)(=O)c1ccc(C(F)(F)F)cc1` gave an Inhibition of 100%.

On to `O=C(Nc1ccnc(N2CCCN(Cc3cccc(O)c3)CC2)c1)c1ccc(F)cc1.O=C(O)C(F)(F)F`, for which the Inhibition is 90%.

Consider `CCCOc1cc(O)c(-c2[nH]nc(C)c2Oc2ccccc2)cc1CC`, for which the Inhibition was found to be 91%.

In the case of `CN(C)Cc1ccc(CN2CCN(CCOc3ccc(-c4ccc(Cl)cc4)cc3)CC2)o1`, the Inhibition turned out to be 90%.

As for `O=C(O)C(F)(F)F.O=S(=O)(NCCN1CCCC1)c1ccc(-c2cccc(CNCc3ccsc3)c2)s1`, the Inhibition was 90%.

Take `COc1cc2nc(N3CCC(CNC(=O)c4ccc(-c5ccc(C(=O)N(C)C)cc5OCCN(C)C)cc4)CC3)nc(N)c2cc1OC`: the Inhibition is 95%.

Molecule `CC(C)(C)OC(=O)NCc1ccc(Nc2nnc(-c3cccc(C(=O)NCc4cc(C(F)(F)F)cc(C(F)(F)F)c4)c3)o2)cc1` came in with an Inhibition of 90%.

`O=C(Nc1cccc(Cl)c1)c1cnc(N2CCN(c3ccncc3)CC2)c(Cl)c1.O=C(O)C(F)(F)F`: the Inhibition amounted to 100%.

As for `Clc1cccc(CNc2nc(NCCc3c[nH]cn3)nc(NC3CCCCC3)n2)c1`, the Inhibition was determined as 98%.

The molecule `CCN(CC)CCn1c(=N)n(CC(O)c2ccc(Cl)c(Cl)c2)c2ccccc21.Cl` (stereo unspecified) came in with an Inhibition of 99%.

For the molecule `Cc1[nH]c2c(NCc3ccc(F)cc3)nccc2c1C`, the Inhibition came out at 83%.

Molecule `COc1ccc(CCNCCCCCCNCCc2cccc([N+](=O)[O-])c2)cc1OC.Cl` yielded an Inhibition of 93%.

The molecule `COc1ccc(CNCc2ccc(-c3cccc(-c4nc5ccccc5[nH]4)c3)cc2)cc1.O=C(O)C(F)(F)F` showed an Inhibition of 100%.

In turn, `CCN(CC)CCCN(CCCN(CC)CC)c1cc(C)nc(Nc2ccc(Cl)cc2)n1.O=C(O)C(=O)O` came in with an Inhibition of 100%.
